Shown are actives, neighbours in structure and some others; about 3.2% of the full set was active somewhere.
GSIS activator = GLuc luminescence reporter in INS-1E cells, primary screen for activators of glucose-dependent secretion of insulin; activation, % at 16.6 µM; actives 0.61% (n = 370,000); INS-1E GLuc reporter insulin secretion, 2-3 h;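 active means lowest replicate activation of at least 40%, so every replicate reaches that level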;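 further: 0% = median of neutral control wells and 100% = median of IBMX positive control wells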
Ecoli rRNA inh = inhibits bacterial ribosomal RNA function over humanized ribosomes; E. coli WT GFP vs humanized-ribosome RFP mutants, fluorescence, 24 h; hits give low values; DMSO median 0, no signal -100; GFP signal change (wild-type ribosome), % (no concentration beside the values); actives 1.6% (n = 350,000);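 active means significant combined selectivity score with lowered wild-type GFP, culture density cut under 30%, mutant RFP and density less affected; inactive means any of these conditions unmet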
ERAP1 inh = ERAP1 (human) enzyme inhibition. Q9NZ08. recombinant ERAP1, Leu-AMC fluorescence, 60 min. inhibition, % at 10.7 µM. actives 0.15% (n = 340,000). AID 652197;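 active means mean replicate inhibition of at least 30%, or all replicates individually reaching that 30% level; inactive means mean below 30% and not every replicate reaching it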;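 further: 0% = neutral control wells and 100% = L-leucinethiol positive control wells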
CaV13 FRET inh = Disruptors of the CACNA1D IQ motif to Ca2+-dependent inactivation inhibitor domain association, primary screening, Förster resonance energy transfer in intact living …. inhibition, % at 12.3 µM. AID 743397. HEK cells, CFP/YFP FRET ICDI-IQ, plate reader, 10 min; percent FRET-ratio fall versus neutral wells. actives 0.098% (n = 340,000);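 active means mean replicate inhibition of at least 30% and at least 1% of replicates passing that level; inconclusive means only one of the two criteria is met; inactive means neither criterion is met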;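 further: 0% = median of the neutral control wells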
PGC1a acetyl inh = modulators of PGC1a acetylation; U2OS PGC1a acetylation, AlphaScreen anti-acetyl-lysine; with virally co-expressed GCN5 acetyltransferase; inhibition, % at 15.6 µM; actives 0.17% (n = 350,000);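 active means every replicate shows inhibition of at least 40%; inconclusive means mean inhibition at least 40% but some replicate below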;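 further: 0% = neutral control wells and 100% = positive control wells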
DENV2 CPE = DENV2-induced cell death inhibition; DENV2-infected cells, cytopathic effect rescue, plate reader; CPE inhibition, % at 9.99 µM; actives 1.7% (n = 350,000); in the data active means CPE inhibition above about 20%, passing the limit was not always enough; inconclusive means no clear call, values can overlap the other calls; tested in BHK-21 cells;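 further: 0% = median of neutral control wells and 100% = median of positive control wells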
* = called active by the depositor; u = inconclusive; x = not tested or not shown; ! = a repeat was not active.

SMILES	GSIS activator	Ecoli rRNA inh	ERAP1 inh	CaV13 FRET inh	PGC1a acetyl inh	DENV2 CPE
COc1ccc(/C=N/NC(=O)CN(C2=NS(=O)(=O)c3ccccc32)c2ccccc2)cc1OC	60*	x	x	-5	x	x
CCCc1cc(C(=O)Nc2cc(OC)ccc2OC)cs1	-23	-32*	0	-6	x	-5
C[C@H](NC(=O)c1nc[nH]c1C(=O)N[C@@H](Cc1ccccc1)C(=O)OCc1ccccc1)C(=O)OCc1ccccc1	-5	12	3	15	-9	2
CCSc1nc2sc3c(c2c(=O)n1CC)CCC3	x	-26	1	-5	7	40*
CCCNC(=O)N(C)C[C@@H]1Oc2ncc(-c3ccncc3)cc2C(=O)N([C@H](C)CO)C[C@@H]1C	4	21	33*!	-5	-1	u
O=C(Cc1ccncc1)NCC[C@H]1CC[C@@H](NC(=O)C2CCCCC2)[C@@H](CO)O1	-7	-3	1	x	-2	u
CSc1nc(C)c(CCOCc2ccc(F)cc2)c(=O)[nH]1	30	-22*	0	-5	0	2
CCCN(C)C[C@H]1Oc2cc(C3=CCCCC3)ccc2S(=O)(=O)N([C@H](C)CO)C[C@@H]1C	x	x	x	x	-24	x
CC(=O)N1[C@H](CNC(=O)C2CC2)[C@H](c2ccc(-c3cccc(F)c3)cc2)[C@@H]1CO	1	-4	2	x	-14	28*
Cc1ccccc1NC(=S)N(Cc1cccs1)C1CCCC1	5	-24*	4	-21	-2	-10
O=S(=O)(c1ccccc1)N1C[C@H]2[C@@H](c3ccccc31)[C@H](CO)N2Cc1ccc(F)cc1	-13	-53	1	x	-15	-12
NC(=O)CSc1nnc(-c2cnccn2)n1-c1ccccc1	x	x	x	-6	x	x
COc1ccc2c3c(n(C)c2c1)[C@H](CO)N(CC1CC1)CC31CN(C(=O)Nc2ccccc2)C1	-14	-3	x	x	x	23*
CNC(=O)C[C@@H]1CC[C@@H]2[C@@H](COc3ccc(NS(=O)(=O)c4ccccc4C)cc3C(=O)N2C)O1	-1	2	-1	x	2	u
CCCNC(=O)C[C@H]1CC[C@H]2[C@@H](COc3ccc(NC(=O)Cc4ccccc4)cc3C(=O)N2C)O1	0	0	-3	x	-4	2
COc1ccccc1CNc1nc(NC(C)C)nc2cc(-c3ccccc3)sc12	-8	-51	1	-5	7	-1
C=C1C(=O)c2sccc2C(c2ccc(OC)c(OC)c2)C1COC(C)=O (stereo not given)	115*	-25*	1	-5	x	-4
CCN(c1ccccc1)S(=O)(=O)c1ccc(OC)c(OC)c1	55*	-18*	-4	-4	6	2
COCC(=O)N1CC2(CCN(Cc3ccccc3)CC2)c2c([nH]c3cc(OC)ccc23)[C@H]1CO	7	3	4	x	-6	-7
C[C@@H]1CN([C@@H](C)CO)C(=O)CCCn2cc(nn2)CO[C@@H]1CN(C)Cc1cccc(C(=O)O)c1	8	1	-3	x	8	30*
Cc1ccc(-n2nc3c(c2NC(=O)C2CC2)CS(=O)(=O)C3)cc1C	9	6	1	-6	2	-2
C[C@@H]1CN([C@@H](C)CO)C(=O)c2cccc(NC(=O)Nc3ccccc3)c2O[C@H]1CN(C)S(=O)(=O)c1ccccc1	15	-1	-2	x	-1	40*
COc1cc2c(cc1[N+](=O)[O-])n(C(C)C)c(=O)n2C(C)C	58*	6	-1	-5	x	-7
COc1ccc(NC(=O)Nc2ccc3c(c2)CC(=O)N([C@H](C)CO)C[C@H](C)[C@@H](CN(C)S(=O)(=O)c2cn(C)cn2)O3)cc1	3	2	1	x	-10	22*
C[C@@H]1CN([C@H](C)CO)C(=O)c2cc(NS(=O)(=O)c3cccs3)ccc2O[C@@H](C)CCCCO[C@@H]1CN(C)C(=O)CCC(F)(F)F	-16	2	x	x	8	31*
COc1cccc(C(=O)NNC(=O)Cc2ccc(Cl)cc2)c1	-1	-21*	-2	-18	x	4
O=C(C[C@H]1CC[C@H](NS(=O)(=O)c2cccc(F)c2)[C@H](CO)O1)N1CCCCC1	-1	2	-2	x	1	2
C[C@H]1CN([C@@H](C)CO)C(=O)c2cc(NC(=O)CCCCCC(=O)Nc3ccccc3N)ccc2O[C@@H]1CN(C)C(=O)Nc1ccc2c(c1)OCO2	-6	-1	2	x	1	19
